The values that follow come from PubChem BioAssay (NCATS).

For orientation: viability means a read-out of living cells in per cent, often relative to untreated cells.

The target in test [1] is Cellular tumor antigen p53 (Homo sapiens) (UniProt P04637). Briefly: Primary qHTS for small molecule compounds that upregulate eGFP-tagged delta133p53alpha (in N-terminal) cells. (AID 2060322). Further: nearly all actives have a fitted effect of over 75% in size. Further: potency means the concentration at half of the fitted maximal effect.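 On activation: cells pre-induced with doxycycline then dosed without doxycycline; series mostly up to about 56 µM; 0% = DMSO vehicle and 100% = reference activator.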 The conditions noted are these: NCI-H358 eGFP-delta133p53alpha fluorescence, 24 h; activation: stronger effect = higher value. Summed up: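 NCI-H358 cells pre-induced 24 h with 10 ng/ml doxycycline for eGFP-delta133p53alpha, plated dox-free and exposed 24 h at 37C to titrated compounds. Fixed, Hoechst-stained; gated GFP peak intensity by laser scanning cytometry, normalized to DMSO (0%) and 57.5 uM 5-azacytidine (100%).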
(qHTS replaces the single test concentration by a dilution series.)

For test [2], the target named is Aldehyde dehydrogenase, mitochondrial (Homo sapiens) (UniProt P05091). As to the kind of experiment: qHTS for Inhibitors of the Aldehyde Dehydrogenase Family (ALDH2) Validation screens (AID 2061302; active means well fitted inhibition curve with a large enough effect; title and protocol of this record describe different tests; further: potency means the concentration at half of the fitted maximal effect).
In test [3] the target is Retinaldehyde dehydrogenase 3 (Homo sapiens) (UniProt P47895). As to the kind of experiment: qHTS for Inhibitors of the Aldehyde Dehydrogenase Family (ALDH1A3) Validation screen (AID 2061312). Further: nearly all actives have a fitted effect of over 45% in size. Further: potency means the concentration at half of the fitted maximal effect.
Test [4] deals with Aldehyde dehydrogenase, mitochondrial (Homo sapiens) (UniProt P05091). Briefly: qHTS for Inhibitors of the Aldehyde Dehydrogenase Family (ALDH2) Confirmatory screens (AID 2061303; active means well fitted inhibition curve with a large enough effect; title and protocol of this record describe different tests; further: on the % scale 0 is the no-effect control and ±100 the full control effect; nearly all actives have a fitted effect of over 45% in size).
Test [5] can be described thus: qHTS for Inhibitors of the Aldehyde Dehydrogenase Family (ALDH1A2, ALDH1A3, ALDH2, ALDH3A1) (AID 2061307). Further: nearly all actives have a fitted effect of over 50% in size. On Potency: test system not described further here; potency means the concentration at half of the fitted maximal effect.
Test [6] addresses Retinaldehyde dehydrogenase 3 (Homo sapiens) (UniProt P47895). Briefly: qHTS for Inhibitors of the Aldehyde Dehydrogenase Family (ALDH1A3) Confirmatory screens (AID 2061311). Further: nearly all actives have a fitted effect of over 60% in size. Further: potency means the concentration at half of the fitted maximal effect.
Test [7] has as its target Retinal dehydrogenase 2 (Homo sapiens) (UniProt O94788). Briefly: qHTS for Inhibitors of the Aldehyde Dehydrogenase Family (ALDH1A2) Confirmation screens (AID 2061314). Further: nearly all actives have a fitted effect of over 65% in size. Further: potency means the concentration at half of the fitted maximal effect.
The target in test [8] is Aldehyde dehydrogenase, mitochondrial (Homo sapiens) (UniProt P05091). Briefly: qHTS for Inhibitors of the Aldehyde Dehydrogenase Family (ALDH2) Primary screen (AID 2061308).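 Further: plate controls were vehicle for no effect and reference inhibitor for full effect; nearly all actives have a fitted effect of over 55% in size.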
Test [9] concerns the target Retinaldehyde dehydrogenase 3 (Homo sapiens) (UniProt P47895). As to the kind of experiment: qHTS for Inhibitors of the Aldehyde Dehydrogenase Family (ALDH1A3) Primary screen (AID 2061315).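 Further: plate controls were DMSO vehicle for no effect and reference inhibitor for full effect.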
In test [10] the target is Aldehyde dehydrogenase 1A1 (Homo sapiens) (UniProt P00352). Briefly: qHTS for Inhibitors of the Aldehyde Dehydrogenase Family (ALDH1A1) Confirmatory screens (AID 2061316). Further: nearly all actives have a fitted effect of over 65% in size. Further: potency means the concentration at half of the fitted maximal effect.
A short description of test [11]: BET inhibitor-based combinations targeting novel dependencies in MECOM-rearranged (r) AML: SET-2 cell line (AID 2202231). Further: nearly all actives have a fitted effect of over 35% in size. Further: potency means the concentration at half of the fitted maximal effect.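 On viability: plate controls were DMSO treated cells for no effect and wells without cells for full effect.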 The conditions noted are these: SET-2 AML cells viability, CellTiter-Glo luminescence, 48 h; viability: stronger effect = lower value, concentration not given here. Summed up:
(§1)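 A 48 hr incubation preceded viability reading by CellTiter-Glo, with 15 min room-temperature development. Dose series had 11 points; normalization used DMSO and empty wells; AUC was computed and mean-centered per line as Z-AUC.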
Background: ATP-based viability assays read luminescence as a measure of living cells.

The nature of test [12]: BET inhibitor-based combinations targeting novel dependencies in MECOM-rearranged (r) AML: UCSD-AML1 cell line (AID 2202235). Further: nearly all actives have a fitted effect of over 40% in size. Further: potency means the concentration at half of the fitted maximal effect. The gist of the method: (§2)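 Each compound is tested in an 11-point concentration series against 500 seeded cells/well for 48 hr. The luminescent viability signal is normalized to DMSO and blank wells, then reduced to AUC and a cell-line-centred Z-AUC.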

Test [13] is described as follows: BET inhibitor-based combinations targeting novel dependencies in MECOM-rearranged (r) AML: AML-194 cell line (AID 2202237;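 further: plate controls were vehicle wells for no effect and wells without cells for full effect; nearly all actives have a fitted effect of over 40% in size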). The gist of the method: as §1
The nature of test [14]: BET inhibitor-based combinations targeting novel dependencies in MECOM-rearranged (r) AML: OCI-AML3 cell line (AID 2202232). Further: nearly all actives have a fitted effect of over 35% in size. Further: potency means the concentration at half of the fitted maximal effect. The conditions noted are these: Potency: OCI-AML3 viability. Summed up:
as §1

Test [15] is described as follows: BET inhibitor-based combinations targeting novel dependencies in MECOM-rearranged (r) AML: MV-4-11 cell line (AID 2202233). Further: nearly all actives have a fitted effect of over 45% in size. Further: potency means the concentration at half of the fitted maximal effect. The gist of the method: as §2
A short description of test [16]: BET inhibitor-based combinations targeting novel dependencies in MECOM-rearranged (r) AML: HNT-34 cell line (AID 2202234).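 Further: plate controls were vehicle wells for no effect and cell-free wells for full effect; nearly all actives have a fitted effect of over 35% in size.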 The gist of the method: as §2
A short description of test [17]: BET inhibitor-based combinations targeting novel dependencies in MECOM-rearranged (r) AML: AML-191 cell line (AID 2202236; further: nearly all actives have a fitted effect of over 35% in size; further: potency means the concentration at half of the fitted maximal effect). The gist of the method:
as §1

Where “and” joins values, the source holds several entries; their conditions need not be identical. Equal values may be shown once. Inconclusive results are not listed. The source holds several records for some structures; these can differ, active in one and inactive in another. Calls of active or inactive are those of the source. Unless noted, the call rests on the fitted dose curve; in most records, active means well fitted curve in the direction sought with a large enough effect; inconclusive means small, poorly fitted or top-dose-only effect, or another doubt; inactive means no such curve, though single readings can be large; an effect the other way counts as inactive or inconclusive.

Chain of Cellular tumor antigen p53 (Homo sapiens) (P04637 whole entry, looked up): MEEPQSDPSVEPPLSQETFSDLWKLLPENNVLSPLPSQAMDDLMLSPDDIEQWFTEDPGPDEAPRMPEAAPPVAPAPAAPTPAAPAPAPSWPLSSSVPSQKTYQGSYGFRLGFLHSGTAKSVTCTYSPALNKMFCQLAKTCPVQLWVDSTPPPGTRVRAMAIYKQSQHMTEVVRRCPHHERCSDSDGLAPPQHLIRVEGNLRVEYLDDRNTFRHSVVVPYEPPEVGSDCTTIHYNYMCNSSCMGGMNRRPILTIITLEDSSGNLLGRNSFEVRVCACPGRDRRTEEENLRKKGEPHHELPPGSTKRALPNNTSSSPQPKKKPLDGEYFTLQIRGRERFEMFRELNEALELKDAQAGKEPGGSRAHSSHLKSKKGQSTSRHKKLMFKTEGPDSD

Take `O=C(CCCN1CCC2(CC1)C(=O)NCN2c1ccccc1)c1ccc(F)cc1`: the activation in test [1] is -10.7% (inactive) and -39.7% (inactive). In addition, the Potency entry in test [2] and in test [3] was “inactive” in each case.

On to `CN1CC[C@@]2(C)c3cc(OC(=O)Nc4ccccc4)ccc3N(C)[C@@H]12`, for which the activation in [1] was 26.7% (inactive). Also, the Potency result in test [4] was “inactive”. The Potency in test [5] was 8.96 µM (active); in test [6], “inactive and 7.98 µM (active)”; in test [7], “inactive and 5.65 µM (active)”.

Consider `COc1ccc2c(c1)c(CCN(C)C)cn2S(=O)(=O)c1ccccc1`, for which the activation in test [1] is 7.16% (inactive). For the same molecule, the Potency result in test [4], in [5], in test [8], in test [6], in test [3] and in test [7] was “inactive” each time. For the same molecule, the Potency result in [9] was “inactive”.

Turning to `CO[C@@H]1[C@H](O)[C@@H](O[C@@H]2C[C@H]3CC[C@@H]4C(CC[C@]5(C)[C@@H](C6=CC(=O)OC6)CC[C@]45O)[C@@]3(C)[C@H](O)C2)O[C@H](C)[C@@H]1O` (stereo partly drawn), in test [1], the Potency is 1.04 µM (active). The Potency result in test [4], in test [5], in [8], in test [6], in test [7] and in test [9] was “inactive” each time. For the same molecule, the Potency entry in test [10] is “inactive”.

For `O=c1[nH]oc2c1CCNC2`, in [1], the activation was -18.6% (inactive) and 14.5% (inactive). The Potency entry in [2] and in test [3] was “inactive” each time.

With `O=c1[nH]c2ccccc2n1CCCN1CCC(n2c(=O)[nH]c3cc(Cl)ccc32)CC1`, the activation in [1] was 22.2% (inactive) and -21.7% (inactive). Further, the Potency entry in [2], in test [3], in [12] and in test [13] was “inactive” in each case. Also, in test [11], the viability was 95.9% (inactive).

As to `CCCN(CCC)[C@@H]1CCc2ccc(O)cc2C1`, the activation in test [1] was -24.8% (inactive). The Potency result in test [2] and in test [3] was “inactive” each time.

As to `O=C(O)c1nn(Cc2ccc(Cl)cc2Cl)c2ccccc12`, the activation in test [1] is 21.3% (inactive) and 19.8% (inactive) and -21.2% (inactive). Besides, the Potency entry in test [2], in [3], in test [14], in test [15], in test [16] and in test [12] was “inactive” each time. Further, the Potency result in test [17] and in test [13] was “inactive” each time. In [11], the viability was 107% (inactive).

Regarding `CC(=O)c1c(O)c(C)c(O)c(Cc2c(O)c3c(c(C(=O)/C=C/c4ccccc4)c2O)OC(C)(C)C=C3)c1O`, the activation in test [1] is -54.1% (inactive). The Potency in test [2] is 8.91 µM (active); in [12], 4.17 µM (active). Moreover, the Potency entry in test [14], in test [15] and in test [13] was “inactive” each time.

As to `C[C@]12Cc3cn4c(nc3C=C1CCC1C2CC[C@@]2(C)[C@H]1CC[C@@]2(O)C#N)nc1ccccc14` (stereo partly drawn), in test [1], the activation is -9.64% (inactive). Further, the Potency result in test [2] is “inactive”. For the same molecule, the Potency in test [10] was 12.7 µM (active).

As to `C[C@H](Cc1ccc2c(c1)OC(C(=O)O)(C(=O)O)O2)NC[C@H](O)c1cccc(Cl)c1`, the activation in [1] was -6.85% (inactive). The Potency entry in [2] and in test [3] was “inactive” in each case.

Regarding `C[C@H](N)CN1CCc2ccc(Br)cc21`, the activation in test [1] is 5.22% (inactive). Also, the Potency result in test [2] and in test [3] was “inactive” throughout.

Take `c1ccc(C2CC2)c(OCC2=NCCN2)c1`: the activation in [1] was 9.21% (inactive) and -4.03% (inactive). Moreover, the Potency entry in [2] and in test [3] was “inactive” in each case.

As for `NCCc1c[nH]c2ccccc12`, the activation in test [1] is -5.39% (inactive). Further, the Potency entry in test [2] and in test [3] was “inactive” each time.

In the case of `COC[C@H]1OC(=O)c2coc3c2[C@@]1(C)C1=C(C3=O)C2CCC(=O)[C@@]2(C)C[C@H]1OC(C)=O` (stereo partly drawn), the activation in test [1] was -11.7% (inactive). Also, in [2], the Potency entry is “inactive”. Also, the Potency was 7.08 µM (active) in test [3]; 18.6 µM (active) in test [11]; 7.42 µM (active) in [14]; 5.25 µM (active) in test [15]; 5.9 µM (active) in test [12]; 6.61 µM (active) in test [17].

For the molecule `CCCN1CCC[C@@H]2Cc3[nH]ncc3C[C@H]21`, the activation in [1] is -5.86% (inactive) and -11.2% (inactive) and 2.09% (inactive). Further, the Potency entry in [2] and in test [3] was “inactive” each time.

On to `C[C@H]1C2Cc3ccc(O)cc3[C@@]1(C)CCN2CC1CC1`, for which, in test [1], the activation was -23.4% (inactive). Also, the Potency entry in test [2] and in test [3] was “inactive” throughout.

Regarding `O=C(O)[C@@H]1CCN1`, the activation in [1] is -48.2% (inactive). Besides, the Potency result in [2] and in [3] was “inactive” each time.

Consider `CCCN(CCC)C1CCc2ccc(O)cc2C1` (stereo not drawn), for which the activation in [1] was -10.8% (inactive). Besides, the Potency result in test [2] and in test [3] was “inactive” in each case.

On to `CCC(C)C1NC(=O)C(C(C)=O)=C1O` (stereo not drawn), for which, in [1], the activation is 13% (inactive). In addition, the Potency entry in test [4], in test [5], in test [8] and in test [9] was “inactive” in each case.

Turning to `CC(N)[C@H](O)c1ccc(O)c(O)c1` (stereo partly drawn), the activation in test [1] is -12.2% (inactive). For the same molecule, the Potency result in [2] and in [3] was “inactive” throughout.

Regarding `NCC1(CC(=O)O)CCCCC1`, the activation in [1] was -0.945% (inactive) and -3.35% (inactive) and 5.99% (inactive). Moreover, the Potency entry in test [2], in test [3] and in [12] was “inactive” in each case.

In the case of `Nc1ccc(CCN2CCN(c3cccc(C(F)(F)F)c3)CC2)cc1`, the activation in test [1] was -62.8% (inactive). The Potency entry in [2] and in [3] was “inactive” in each case.

For `CC(N)Cc1c[nH]c2ccc(OCc3cccs3)cc12` (stereo not drawn), in test [1], the activation is -31.9% (inactive). Moreover, the Potency entry in [2] and in test [3] was “inactive” throughout.

Take `CN1C2CCC1CC(OC(c1ccccc1)c1ccccc1N)C2` (stereo not drawn): the activation in [1] is -67.5% (inactive). In addition, the Potency entry in [2] and in [3] was “inactive” in each case.

Regarding `C[C@@H](N)Cc1cnc[nH]1`, in [1], the activation was 5.3% (inactive). The Potency entry in test [2] and in [3] was “inactive” each time.

Regarding `CCCN(CCC)[C@@H]1CCc2ccc3[nH]c(C#N)cc3c2C1`, in [1], the activation was 19.1% (inactive). The Potency result in test [4], in test [5], in test [8], in test [6], in test [7] and in test [9] was “inactive” in each case.
